TGFb SMAD3 inh: blocks TGF-b signaling. HepG2 CAGA-GFP TGF-b/SMAD3 reporter, GFP fluorescence, 18 h; TGF-beta stimulated, 500 pg/mL final. Potency, µM (titrated, usually from 46.1 µM), inactives show top-dose activity, negative = inhibition, most hits filed as inhibitors. hit rate 1.2% among 410,000; further: potency means the concentration at half of the fitted maximal effect; on the % scale 0 is the no-effect control and ±100 the full control effect; nearly all actives have a fitted effect of over 65% in size
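Smad-responsive CAGA-GFP expression was quantified in HEPG2 cells exposed to compounds and 500 pg/mL final TGF-beta for 18 h at 37 degrees C; unstimulated wells defined full inhibition.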
ATXN viability: cell viability loss in ATXN counter-screen; S2 cells (HEK-293 line with an ATXN2-luciferase reporter) viability, CellTiter-Fluor protease fluorescence, 24 h; Potency, µM (titrated, usually from 56.7 µM), actives largely listed as cytotoxic; hit rate 0.49% among 400,000; further: potency means the concentration at half of the fitted maximal effect; nearly all actives have a fitted effect of over 40% in size
ATXN2 expr inh: inhibitors of ATXN2 expression. Potency, µM (doses to about 57 µM), for inactives: at the top dose activity change, negative = inhibition, actives largely listed as inhibitors. HEK-293 ATXN2-luciferase reporter, luminescence, 24 h. hit rate 0.72% among 360,000. AID 1745845; further: potency means the concentration at half of the fitted maximal effect; on the % scale 0 is the no-effect control and ±100 the full control effect; nearly all actives have a fitted effect of over 55% in size
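ATXN2-luciferase reporter cells (luciferase flanked by upstream and downstream ATXN2 gene portions) were treated 24 h at 37 °C with compounds at up to 57 uM. SteadyGlo luminescence gave expression; GF-AFC fluorescence gave viability.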
HepG2 viability: kills HepG2 cells in TGF-b inhibitor counter-screen; HepG2 CAGA-GFP viability, ATP luminescence, 18 h; Potency, µM (top dose mostly 46.1 µM), for inactives: at the highest dose activity change, negative = cytotoxicity, actives largely listed as cytotoxic; hit rate 0.76% among 410,000; AID 588856; further: potency means the concentration at half of the fitted maximal effect
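HepG2 CAGA-GFP cells (1000/well, DMEM with 1% FBS) received compound, then TGF-beta at 500 pg/mL final, and were incubated 18 hours at 37 degrees C. Viability was read by CellTiter-Glo luminescence. Media-only wells were set as complete cell-killing and DMSO as no toxicity.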
IL1B secr inh: blocks inflammasome-driven IL-1 beta release; THP-1 LPS/ATP IL-1B secretion, AlphaLISA, 16 h; stronger effect = lower value; activity change, % at 57.5 µM; hit rate 4.7% among 360,000; in the data active means activity change below about -50%; inconclusive means mostly about -30% to -49%; further: on the % scale 0 is the no-effect control and ±100 the full control effect
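THP-1 cells pretreated 1 hr with compounds (up to 57.5 uM final), then stimulated with LPS (250 ng/mL final) plus ATP (1.25 mM final); secreted IL-1B measured by AlphaLISA after 16 hr, decreased signal indicating inhibition.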
* marks the source's active call; other numbers are inactive results; i = inactive; ? = inconclusive; . = no result shown; [ ] = remark or other dose. Shown are actives, neighbours in structure and some others; about 5.7% of the full set was active somewhere. Unless noted, the call rests on the fitted dose curve; in most records, active means well fitted curve in the direction sought with a large enough effect; inconclusive means small, poorly fitted or top-dose-only effect, or another doubt; inactive means no such curve, though single readings can be large; an effect the other way counts as inactive or inconclusive.

SMILES	TGFb SMAD3 inh	ATXN viability	ATXN2 expr inh	HepG2 viability	IL1B secr inh
COc1cc2nc(Cl)nc(N3CCCCC3)c2cc1OC	-5%	i	0%	-5%	-61*
CCOC(=O)c1cccc(NC(=O)C2CCN(S(=O)(=O)c3cn(C)cn3)CC2)c1	0%	.	.	1%	.
CN1c2ccccc2C(C)(C)C12C=Nc1c(ccc3ccccc13)O2 (centres undefined)	?	i	38%	-28%	-58*
CCOC(=O)c1c(-c2ccccc2)oc2ccc(NS(=O)(=O)c3cc(C)c(C)cc3C)cc12	?	i	-13%	-32%	.
O=C1Cc2c(-c3ccccc3)cc(-c3cccc(Cl)c3)nc2-c2ccccc2N1	-8%	?	?	0.89µM*	0
Cc1cc(C(=O)NCC2CCC3(CCN(Cc4ccc5ccccc5c4)CC3)O2)n(C)n1 (centres undefined)	.	i	.	.	.
CCCc1[nH]nc2c1C(c1ccoc1)C(C#N)=C(N)O2 (centres undefined)	-24%	?	4%	-23%	-80*
CCOC(=O)c1cnc2c(ccc3ccccc32)c1Cl	2%	i	35%	11%	-12
CCC1CN(CCNC(=O)c2ccc(C#CC(C)(C)O)cc2)Cc2cc(OC)ccc2O1 (centres undefined)	.	i	.	.	.
N/C(=N\OC(=O)c1ccc(Cl)c(Cl)c1)c1ccccn1	-3%	i	27%	-32%	15
CCOc1cc(/C=N/NC(=O)c2cc3c(ccc4ccccc43)o2)ccc1O	?	i	-5%	-26%	-51*
Cc1nc2c(OCc3cccc(Cl)c3)cccn2c1N(C)Cc1cccs1	?	?	?	11µM*	-20
N#Cc1ccccc1COC(=O)c1cc(S(=O)(=O)N2CCOCC2)ccc1F	13%	?	.	16%	?
COc1ccc(NC(=O)c2cc(S(=O)(=O)N3CCCC(C)C3)cn2C)c(OC)c1 (centres undefined)	3%	i	3%	1%	.
Cc1cc(C)cc(NS(=O)(=O)c2ccc3[nH]cc(C(=O)NC4CCCCC4)c(=O)c3c2)c1	?	?	?	11µM*	.
CCN1CCC(N(Cc2cccc(OC)c2)C(=O)Nc2cccc(C)c2C)CC1	-1%	?	-9%	-19%	.
COc1ccc(C(C[N+](=O)[O-])c2c(-c3ccccc3)cc3ccccn23)cc1OC (centres undefined)	3%	i	1%	-12%	-16
Cc1c(CCOC(=O)CC23CC4CC(CC(C4)C2)C3)sc[n+]1CC(=O)c1ccc(Br)cc1	?	i	-4%	-116%	-61*
CCOC1=C2CN(S(=O)(=O)c3ccc(C)cc3)[C@H](c3cccc4ccccc34)C[C@H]2C(C#N)(C#N)C(C#N)(C#N)C1	?	.	14µM*	-43%	-26
Cc1nn(CCC(=O)Nc2ccc(Cl)cc2)c(C)c1S(=O)(=O)N1CCCCC1	?	.	.	-22%	.
CCC1CN(CCNC(=O)c2cccc3nccnc23)Cc2cc(OC)ccc2O1 (centres undefined)	.	i	.	.	.
O=C(C(c1ccccc1)N1CCOCC1)N1CCOCC1 (centres undefined)	10%	i	-9%	-9%	27
COC(=O)CN1C(=O)C(C)(C)c2cc(S(=O)(=O)Nc3ccc(C(C)C)cc3)ccc21	-19%	i	9%	2%	.
OCCNc1nc(Nc2ccc(Br)cc2)nc2ccccc12	?	.	-11%[11.3 µM]	2%	-101*
COc1cccc(C(=O)c2cn(CC(=O)NCc3ccccc3)c3nc(C)ccc3c2=O)c1	-3%	.	.	0%	.
SMILES	TGFb SMAD3 inh	ATXN viability	ATXN2 expr inh	HepG2 viability	IL1B secr inh
COc1ccc(CCNC(=O)C(=O)NCC(c2cccs2)S(=O)(=O)c2cccs2)cc1 (centres undefined)	1%	i	-17%	-27%	.
O=C(Nc1nc2ccccc2[nH]1)c1ccc(Cl)c(S(=O)(=O)N2CCCC2)c1	?	i	?	-23%	-59*
O=C(NCCc1nc2ccccc2n1CCCOc1ccc2ccccc2c1)C1CCCCC1	4%	.	.	0%	.
O=C(N/N=C/c1c[nH]c2ccccc12)c1cc(-c2ccc3ccccc3c2)n[nH]1	16µM*	?	27%	-39%	-99*
CCOc1ccc(/C=N/NC(=O)Cc2ccccc2)cc1CN1CC2CC(C1)c1cccc(=O)n1C2 (centres undefined)	-7%	i	-3%	-11%	-104*
O=C(NCc1nc2ccccc2[nH]1)C1=C[C@H](c2ccc(Br)cc2)C[C@H](OCc2ccc(CO)cc2)O1	-9%	?	-18%	0%	-23
CC(C)C[C@H]1CNC(=O)C(=O)N1C[C@H]1CCCN1C[C@H](CC(C)C)N1C[C@H](CC(C)C)N(CCc2ccccc2)C(=O)C1=O	.	?	-13%	.	-75*
CCN(CC)CCCNc1cc(C)nc2cc(-c3cccs3)nn12	-8%	?	-15%	-12%	-101*
COC(=O)/C=C1/N/C(=N\c2nc(C)cc(C)n2)N(c2cccc(C)c2)C1=O	?	i	-1%	-8%	-69*
COc1cc(C=C2C(=O)C=CC2=O)ccc1O	.	.	13µM*	.	-113*
c1ccc(-c2onc(-c3ccco3)c2-c2ccc3[nH]ccc3c2)cc1	14µM*	i	-11%	-40%	-11
CCCCNC(=O)CSc1nc(COc2ccccc2)nc2ccccc12	?	i	-11%	-4%	-99*
COc1cccc(C(=O)Nc2ccc(N3CCN(C(=O)c4cccs4)CC3)cc2)c1	?	i	-35%	-19%	-87*
COc1ccc(OC)c(NC(=O)Cn2c(=O)cc(-c3ccccc3)c3c(C)nn(C)c32)c1	-2%	?	?	6%	.
CS(=O)(=O)c1nc(S(=O)(=O)c2ccc(Cl)cc2)c(NCCCn2ccnc2)s1	0%	i	0%	1%	-56*
O=S(=O)(NCc1csc(-c2ccccc2)n1)c1ccccc1	.	.	.	-9%	.
CC(=O)n1cc(N(C(=O)CCl)c2ccc(Cl)cc2)c2ccccc21	?	3.5µM*	.	7.9µM*	0
Cc1ccc(CNC(=O)c2c3c(nc4ccccc24)C(=O)N(C2CCCCC2)C3)cc1	-6%	.	.	-21%	.
Cc1ccc(C)c(N2CCN(C(=O)C(C)n3c(C)c4cnn(-c5ccccc5)c(=O)c4c3C)CC2)c1 (centres undefined)	?	i	-8%	-15%	.
O=C(c1ccc(Cl)c(S(=O)(=O)N2CCCC2)c1)N1CCCCC1	5%	i	-6%	11%	5
